Screening results as filed in PubChem BioAssay.
The list is not random: actives were taken first. Their share in the collection is about 9.4%.
ELG1 DNA repair: qHTS screen for small molecules that inhibit ELG1-dependent DNA repair in human embryonic kidney (HEK293T) cells expressing luciferase-tagged ELG1; HEK293T ELG1-luciferase reporter, luminescence, 16 h; DNA damage induced by 5-fluorouridine; Potency, µM (highest dose often 46.1 µM), inactives show at the highest dose activity change, negative = inhibition, most hits filed as inhibitors; 330,000 tested, 2.3% active; note: % is set by controls: 0 for no effect and ±100 for the full control effect; nearly all actives have a fitted effect of over 55% in size
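Step one: seed 2,000 cells per well. Step two: pin-transfer compound or DMSO alongside 5-fluorouridine. Step three: incubate 16 hr, 37 °C, 5% CO2. Step four: add ONE-Glo, wait 30 min, read luminescence.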
Rab9 promoter act: qHTS Assay for Rab9 Promoter Activators; Huh7 Rab9 promoter-luciferase reporter, luminescence, 24 h; Potency, µM (highest dose often 9.22 µM), inactives show at the highest dose activation, negative = inhibition, most hits filed as activators; 320,000 tested, 2.8% active; note: % of control where 0% means no effect; nearly all actives have a fitted effect of over 60% in size
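Steps: seed 1500 Huh7 Rab9-luc cells per well, rest 2 h at 37 °C; add compound in DMSO; incubate 24 h; add luciferase reagent, 10 min ambient; read luminescence.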
FLuc counter: qHTS profiling assay for firefly luciferase inhibitor/activator using purifed enzyme and Km concentrations of substrates (counterscreen for miR-21 project); purified FLuc, Km substrates, luminescence inhibition; Potency, µM (highest dose often 57.5 µM), for the others: top-dose activity change, negative = inhibition, hits mostly inhibitors; 360,000 tested, 6.9% active;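 note: plate controls were vehicle for no effect and reference inhibitor for full effect; nearly all actives have a fitted effect of over 55% in size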
Target sequence (P08659 whole entry, looked up): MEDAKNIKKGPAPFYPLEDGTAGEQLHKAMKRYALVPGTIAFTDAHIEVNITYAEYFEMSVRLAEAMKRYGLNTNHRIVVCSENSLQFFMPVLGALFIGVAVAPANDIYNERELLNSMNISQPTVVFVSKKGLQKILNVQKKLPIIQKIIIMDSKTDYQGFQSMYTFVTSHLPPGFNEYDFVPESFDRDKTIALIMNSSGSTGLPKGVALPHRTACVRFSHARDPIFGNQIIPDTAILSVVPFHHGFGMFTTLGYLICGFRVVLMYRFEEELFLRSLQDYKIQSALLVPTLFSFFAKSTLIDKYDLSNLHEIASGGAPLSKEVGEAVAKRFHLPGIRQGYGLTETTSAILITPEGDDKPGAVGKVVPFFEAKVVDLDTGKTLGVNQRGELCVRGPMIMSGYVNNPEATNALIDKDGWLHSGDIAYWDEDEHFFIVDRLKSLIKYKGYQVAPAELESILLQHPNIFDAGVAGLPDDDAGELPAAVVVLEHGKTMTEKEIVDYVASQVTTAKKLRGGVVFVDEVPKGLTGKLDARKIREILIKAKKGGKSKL
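Purified P. pyralis luciferase (10nM final) with 10uM D-luciferin and 10uM ATP (Km levels) in 50mM Tris acetate pH 7.5, 10mM Mg acetate, 0.01% Tween-20, 0.05% BSA; qHTS 6-point titration, ~60 µM downward; luminescence read.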
ELG1 genotoxic: qHTS screen for small molecules that induce genotoxicity in human embryonic kidney (HEK293T) cells expressing luciferase-tagged ELG1; Potency, µM (top dose mostly 46 µM), for inactives: at the highest dose activity change, positive = activation, actives largely listed as activators; 330,000 tested, 1.3% active; HEK293T ELG1-luciferase reporter, luminescence, 16 h; note: % of control where 0% means no effect; nearly all actives have a fitted effect of over 60% in size
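Luminescence read-out: rising ELG1-luciferase signal, reflecting elevated ELG1 protein under genetic stress, flags genotoxic compounds. Cells were treated for 16 hr at 37 °C before ONE-Glo detection.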
SMN2 splice up: qHTS Assay for Enhancers of SMN2 Splice Variant Expression. HEK293 SMN2-luciferase splicing reporter, luminescence, 30-36 h. AID 1458, 2008. 210,000 tested, 2.8% active. Potency, µM (titrated, usually from 46.1 µM), for inactives: at the highest dose activity change, positive = activation, hits mostly activators; note: % of control where 0% means no effect; nearly all actives have a fitted effect of over 55% in size
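HEK293 cells carry an SMN2 […]–luciferase reporter in which exon 7 inclusion puts luciferase in frame. Cells were plated 10-12 h before compound addition, then incubated 30-36 h at 37C. ONE-Glo luminescence was read; sodium butyrate at 4.5 mM final served as control.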
NPC1 prom act: qHTS Assay for NPC1 Promoter Activators. Huh7 NPC1 promoter luciferase reporter, 24 h. Potency, µM (top dose mostly 9.22 µM), for the others: at the top dose activation, actives largely listed as activators. 320,000 tested, 2.4% active. AID 485313, 2010; note: % of control where 0% means no effect; nearly all actives have a fitted effect of over 60% in size
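NPC1 promoter–luciferase Huh7 cells; 24 h compound; luminescence.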
An asterisk follows results filed as active; ? = inconclusive; . = no result given; [ ] = remark or other dose. Calls come from the whole dose curve; as a rule, active = well fitted curve in the direction sought with a large enough effect; inconclusive = small, poorly fitted or top-dose-only effect, or another doubt; inactive = no such curve, though single readings can be large; an effect the other way counts as inactive or inconclusive. Potency is the fitted concentration of half-maximal effect.

SMILES | ELG1 DNA repair | Rab9 promoter act | FLuc counter | ELG1 genotoxic | SMN2 splice up | NPC1 prom act
c1cc(CCN2CCCCC2)ccn1 | . | . | . | . | -17%[9.22 µM] | .
CN1CCN(c2nc(N)cc(=O)[nH]2)CC1 | 6% | -5% | 2% | 0% | . | -1%
c1ccc(CCN2CCCCCC2)nc1 | . | . | . | . | -9%[9.22 µM] | .
CC1Oc2cc3c(-c4c(O)cc(O)c5c(O)c6c(cc45)OC(C)C(C)C6=O)c(O)cc(O)c3c(O)c2C(=O)C1C (configuration not stated) | 6.5µM* | -42% | -2% | -16% | . | -40%
O=C(CCn1c(=O)oc2ccccc21)N1CCC2(CC1)OCCO2 | ? | 3% | -9% | -1% | 5% | 9%
O=C(Nc1ccccc1)c1cccn(Cc2ccccc2)c1=O | 0% | 4µM* | 24µM* | ? | -46% | 16%
O=C1NC(=O)C(=Cc2ccc(OCCOc3ccc([N+](=O)[O-])cc3)cc2)C(=O)N1 | 7% | -2% | ? | 2% | -2% | -5%
COc1ccc(NC2=NC(C)(C)CS2)cc1 | ? | ? | ? | ? | 11µM* | ?
CC[N+](=O)[O-] | . | . | . | . | -5% | .
C(=C\c1ccccc1)/CN1CCN(CCOC(c2ccccc2)c2ccccc2)CC1 | . | . | . | . | -30% | .
c1ccc(-c2nc(N3CCOCC3)s[n+]2-c2ccccc2)cc1 | ? | -1% | 7.6µM* | 13% | 12% | 2%
CN(C(=O)Oc1ccc(Cl)c2cccnc12)c1ccccc1 | -2% | -1% | -8% | -3% | -16% | -2%
CN(C)Cc1ccccc1OC(=O)N(C)C | 6% | 0% | 8% | 1% | -16% | -4%
COCCOC(=O)c1c(N)n(Cc2ccc(OC)cc2)c2nc3ccccc3nc12 | 15µM* | -1% | ? | -1% | 26% | 1%
CCOc1cc(C=C2C(=O)NC(=O)NC2=O)ccc1OCC(=O)N1CCOCC1 | 6% | -2% | 0% | 1% | -2% | -2%
CNC(=O)Oc1cccc2ccccc12 | 2% | -1% | -3% | -3% | 7% | -3%
CC(C)OCCCNC(=O)c1c(N)n(Cc2cccs2)c2nc3ccccc3nc12 | 16µM* | 6% | -3% | -20% | -8% | 0%
O=C1NC(=O)N(c2ccc3c(c2)OCO3)C(=O)/C1=C/c1cccs1 | -7% | -2% | ? | ? | 10% | -6%
Cc1c(OC(=O)N(C)C)ccc2c1O/C(=C\c1ccco1)C2=O | ? | 4µM* | 0.48µM* | 13% | . | ?
CCC(C(=O)O)C1CCC(C)C(C(C)C(O)C(C)C(=O)C(CC)C2OC3(C=CC(O)[C@@]4(CC[C@](C)(C5CC[C@@](O)(CC)C(C)O5)O4)O3)C(C)CC2C)O1 (some centres not stated) | . | . | . | . | -50% | .
CCN(CC)C(=O)Oc1ccc2ccccc2c1Cl | ? | 28% | 17µM* | 13% | ? | 16%
COc1ccc(OC)c(N2C(=O)NC(=O)/C(=C/c3ccc([N+](=O)[O-])s3)C2=O)c1 | -6% | -9% | 17µM* | -9% | ? | -4%
C[C@]12CC[C@H](N)CC1=CCC1C2CC[C@@]2(C)C1CC[C@@H]2O (some centres not stated) | 16µM* | . | . | -2% | . | .
O=c1oc2ccccc2n1CCCOc1ccccc1 | ? | ? | 19µM* | 18µM* | 11µM* | 29%
O=C(CSc1nnc(NC(=O)c2cc(Br)ccc2Cl)s1)NCC1CCCO1 (configuration not stated) | -8% | 2% | ? | 0% | . | 11%
SMILES | ELG1 DNA repair | Rab9 promoter act | FLuc counter | ELG1 genotoxic | SMN2 splice up | NPC1 prom act
C[n+]1c2ccccc2nc2ccc(NCCO)cc21 | 8.2µM* | -5%[1.84 µM] | 19µM* | -18% | . | 2%
C[C@H]1COC2=C1C(=O)C(=O)c1c2ccc2c1CCCC2(C)C | ? | 14% | 21µM* | 13% | . | -2%
COc1ccc(C(=O)CN2CCCCC2)cc1 | ? | 10% | 0% | 6% | 15% | -19%
CC(C)C(=O)CP(=O)(O)O | . | . | . | . | -5%[9.22 µM] | .
CS(=O)(=O)O[C@H]1CN2CCC1CC2 | . | . | . | . | -9%[9.22 µM] | .
CCC1(CCSC(=N)N)C(=O)NC(=O)NC1=O | . | . | . | . | 1%[9.22 µM] | .
Oc1c(Cl)cccc1Cl | . | . | . | . | -9% | .
O=C(CN1CC(c2ccccc2)CC1=O)Nc1cccc(F)c1 (configuration not stated) | 1% | -2% | -1% | 0% | -6% | -7%
O=c1[nH]c(O)c(N=Nc2ccc(SC(F)F)cc2)c(=O)[nH]1 | ? | ? | 2.4µM* | 14% | . | 23%
O=c1c2ccccc2[se]n1-c1ccccc1 | 7% | 14%[46.1 µM] | 6µM* | 5% | -28% | -9%[46.1 µM]
CSc1ccc2c(c1)c(CCN)c(C)n2Cc1ccccc1Cl | . | . | . | . | 2%[9.22 µM] | .
COc1ccc(C(C)=O)cc1CC(C(=O)c1ccc(Br)cc1)N(C)C (configuration not stated) | -9% | 2% | 3% | -3% | -6% | -3%
C[C@H](CO)N1C[C@H](C)[C@@H](CN(C)C(=O)NC2CCCCC2)Oc2c(NC(=O)Nc3ccc4c(c3)OCO4)cccc2C1=O | 15µM* | . | . | -2% | . | .
COc1ccc(CCNc2nc3c(c(=O)n(C)c(=O)n3C)n2Cc2ccc(F)cc2)cc1OC | . | . | -1% | . | -31% | .
Cc1cc(C=C2C(=O)NC(=S)NC2=O)c(C)n1C1CCCC1 | ? | 0% | 1.5µM* | 21µM* | 7% | 0%
CCOC(=O)CSc1ncnc2c1cnn2-c1ccccc1 | 10% | 0% | 12µM* | 5% | ? | 0%
Cc1onc(-c2ccccc2)c1C(=O)NC1C(=O)N2C(C(=O)O)C(C)(C)S[C@@H]12 (some centres not stated) | . | . | . | . | 6% | .
O=C1NC(=O)N(c2ccc3c(c2)OCO3)C(=O)/C1=C/c1ccsc1 | 6% | -7% | 19µM* | 3% | 19% | -2%
O=C(/C=C/c1c[nH]c2ccccc12)c1c(O)n(CCc2ccccc2)c(=O)[nH]c1=O | ? | -3% | 13µM* | 0% | . | -1%
COc1cc(OC)cc(-c2sc3ccc(OC)cc3c2-c2ccc(OCCN3CCOCC3)cc2)c1 | 6.5µM* | . | . | -4% | . | .
Nc1cccc2ccccc12 | . | . | . | . | -3% | .
C/C(=N\Nc1ccccc1)c1c(O)n(-c2ccccc2)c(=O)[nH]c1=O | ? | -4% | 6% | 4% | . | -2%
